# Hit rate of the full screen: of about 360,000 compounds, about 6,000 (1.7%) were called active. About 8% were inconclusive and are not listed. The entries come from a sample that favours actives as a whole. A number with no mark means an inactive call. Calls come from the whole dose curve; as a rule, active = well fitted cell-killing curve with a large enough effect; inconclusive = small, poorly fitted or top-dose-only effect, or effect the other way; inactive = flat fitted curve, though single readings scatter.
# Assay: qHTS for induction of synthetic lethality in tumor cells producing 2HG: qHTS for the HT-1080-NT fibrosarcoma cell line;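 note: NT is the 2HG producing partner of a matched IDH1 knockdown line; nearly all actives have a fitted effect of over 55% in size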;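 for activity, negative = less viability: 0% = DMSO-treated cells and -100% = media-only wells without cells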
# Settings: HT-1080-NT fibrosarcoma viability, CellTiter-Glo ATP luminescence, 48 h; series mostly up to 46.1 µM; activity, negative = less viability: at the top concentration
# Method in brief: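 HT-1080-NT; 750 cells/well; 5% FBS RPMI; 48 h compound, 37 degrees C; CellTiter-Glo luminescence; curve fitting and curve-class assignment.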
# Potency is the fitted concentration of half-maximal effect.
Compound,Potency,"activity, negative = less viability [%]"
CCCN1CCn2c3c(c4cc(Br)ccc42)CCCC31 (configuration not stated),–,2.41
COc1cc2c(=O)n(C)c3ccccc3c2cc1OC,–,4.63
Cc1cc2nc(-c3ccc(F)cc3)c(Cc3ccsc3)n2c(C)c1Br,–,-22.5
CCc1c(N=O)c(-c2ccccc2)n(O)[n+]1[O-],–,-3.38
Cc1ccc(S(=O)(=O)N[C@H]2CCC[C@@H]2O)cc1,–,14.8
O=C(CC[C@H]1O[C@@H](n2ccc(=O)[nH]c2=O)[C@H](O)[C@@H]1O)N[C@H](Cc1ccccc1)C(=O)NCc1ccco1,–,16.7
COc1ccc(C(=O)C2CCCN(Cc3ccc4nonc4c3)C2)c(C)c1 (configuration not stated),–,-10.5
CN1C[C@@H](CO)O[C@@H](n2cnc3c(N4CCN(CCO)CC4)ncnc32)C1,–,15.9
O=C1c2ccccc2C(c2nc3ccccc3[nH]2)N1c1ccccc1 (configuration not stated),–,6.74
O=C(OCc1ccccc1)N1CCC2CC1c1cc(N3CCN(S(=O)(=O)c4cc(Cl)cc(Cl)c4)CC3)ccc12 (configuration not stated),–,1
CN(Cc1ccc(C(F)(F)F)cc1)C(=O)[C@H]1O[C@@H](n2cnc3c(N)ncnc32)[C@H](O)[C@@H]1O,–,1.31
COc1cc(C=C(OC(C)=O)c2ccc3c(c2)OCO3)cc(OC)c1OC,–,-12.3
COc1cccc(-c2ccc3c(c2)N(Cc2ccccc2OC)C(=O)C(C)S3)c1 (configuration not stated),–,14
COc1ccc(CS(=O)/C(Cl)=C(/Cl)C(=O)Nc2ccc(OC)nc2)cc1 (configuration not stated),1.3 µM (active),–
CCc1ccccc1NC(=O)CN1CCN(C(=O)c2cc(C3CC3)nn2-c2ccccc2)CC1,–,4.23
Cn1c(CC(=O)NNC(=O)c2ccccc2F)nc2ccccc21,–,0.555
Cc1ccc2nc(N(CCN(C)C)C(=O)C3=COCCO3)sc2c1,–,-10.2
COc1ccc2sc(N(CCCN(C)C)C(=O)c3ccc(S(=O)(=O)N(C)C4CCCCC4)cc3)nc2c1,–,-3.54
CCCCOc1ccc(NC(=O)CSCC(=O)OCC)cc1,–,-0.0183
Cc1[nH]n(C)c(=O)c1C(=O)c1c(-c2c(Cl)cccc2Cl)noc1C,20.6 µM (active),–
CC1(C(=O)Nc2ccc3c(c2)OCCO3)CCN1C(=O)Cc1cc(F)ccc1F (configuration not stated),–,13.2
Cc1nc(C(F)(F)F)ccc1C(=O)N1CCC1(C)C(=O)NS(=O)(=O)c1ccccc1 (configuration not stated),–,0.451
COc1cccc(-c2cc(NC(C)=O)c3ncc(-c4cccc(C(C)=O)c4)n3c2)c1,–,-6.83
COC(=O)C[C@H]1C=C[C@H](NC(=O)c2ccc(F)cc2)[C@@H](CO)O1,–,-11.8
Cc1cccc(-c2cnc(C(O)c3ccc4ccccc4c3)[nH]2)c1 (configuration not stated),–,-10.5

Compound,Potency,"activity, negative = less viability [%]"
O=C(Nc1ccc(Cl)cc1)c1csc([C@H]2C[C@H](O)[C@@H](CO)O2)n1,–,-2.6
C[C@@H]1CN([C@@H](C)CO)C(=O)c2cc(Br)cnc2O[C@H]1CN(C)Cc1ccc(-c2ccccc2)cc1,–,-28
COc1cccc(C(=O)Nc2nnc(S(=O)(=O)N3CCCCC3)s2)c1,–,-9.49
O=C(NNS(=O)(=O)c1ccc(F)cc1)c1ccc([N+](=O)[O-])cc1Cl,–,2.11
N/C(=N/O)c1cccn1Cc1ccccc1[N+](=O)[O-],–,10.5
CCOC(=O)C1=C(C)c2ccccc2OC1(C)C(=O)OCC (configuration not stated),–,7.06
COc1ccc(Sc2ccc(NC(=O)c3cccc(Cl)c3)cc2C#N)cc1,–,-13.9
COC(=O)c1ccc2nc(-c3ccccc3)c(Cc3ccc(OC)cc3C)n2c1,–,9.2
Cn1c(=O)c([N+](=O)[O-])c(Oc2ccccc2)c2ccccc21,18.4 µM (active),–
CCCCCCN1CCN(C2CN(Cc3cn(Cc4ccc(F)cc4)nn3)S(=O)(=O)C2)CC1 (configuration not stated),–,0.0762
Cc1ccc(S(=O)(=O)N2CC3C(=O)C[C@@H](c4ccccc4Cl)N(S(=O)(=O)c4ccc(C)cc4)C3CC2c2ccccc2)cc1 (some centres not stated),–,4.22
CC(C)(C)c1ccc(S(=O)(=O)NC(=O)C2(C)CCN2C(=O)CC2CC2)cc1 (configuration not stated),–,16.8
Cc1nnnn1/C(=C\c1ccccc1)C(=O)OCC(=O)N1CC2(C)CC1CC(C)(C)C2 (configuration not stated),23.1 µM (active),–
COc1ccc(Br)c(Cn2c(C)c(C(=O)NCc3cccs3)sc2=O)c1,–,-1.23
COCCNc1nc(NCc2ccc(NC(C)=O)cc2)c2sccc2n1,–,21.7
CCOc1ccc2[nH]c(=O)c(CN(Cc3nnnn3Cc3ccccc3)CC3CCCO3)cc2c1 (configuration not stated),6.31 µM (active),–
N#CCSc1ccccc1NC(=O)CN1C(=O)NC(CCc2ccccc2)C1=O (configuration not stated),–,-11.4
COc1ccc(CCNC(=O)Nc2ccc3c(c2)c(=O)n(C)n3C)cc1OC,–,18.5
C=CCC[C@@H](CCCCC)OC(=O)/C=C/[C@@H](O)[C@H](O)C[C@H](O)CC=C,–,-18.2
C=CCn1c2c(c3ccccc31)CCC2,–,7.69
CCCCOC(=O)Nc1nnc(CC(=O)NCc2ccccc2)s1,4.11 µM (active),–
Cc1ccc(S(=O)(=O)N2CCC(=O)N([C@H](COCc3ccccc3)C(C)C)CC2)cc1,–,9.52
COC(=O)c1ccc2nc(-c3ccc(C)cc3)c(Cc3ccc(OC)cc3C)n2c1,–,2.62
CCOC(=O)CNC(=O)N1c2ccccc2Sc2ccccc21,–,0
CCOC(=O)N1CCN(C(=O)C[C@@H]2C[C@@]3(C(=O)OC)CCCCC=C3N(CCC3=CCCCC3)C2=O)CC1,–,-17.7

Compound,Potency,"activity, negative = less viability [%]"
CCn1cc(CN2CCC(C(=O)Nc3cccc(-c4cccc(Cl)c4)c3)CC2)cn1,14.6 µM (active),–
CCC(c1nnnn1-c1ccc2c(c1)OCCO2)N1CCN(c2ccc(C(F)(F)F)cn2)CC1 (configuration not stated),–,-27.4
COC(=O)[C@H](CCSC)NC(=O)Nc1ccc(OC)cc1,–,7.07
CCOC(=O)[C@]12CCCC=C1N(Cc1ccc3c(c1)OCO3)C(=O)[C@H](CC(=O)N1CCN(C(=O)c3ccco3)CC1)C2,–,-1.49
O=C(NC1=CC(=O)c2ccccc2C1=O)c1ccccc1,7.31 µM (active),–
C[C@@H]1CN([C@H](C)CO)C(=O)c2cc(Br)cnc2O[C@@H]1CN(C)Cc1cncnc1,–,-0.345
CCOC(=O)N1CCN(S(=O)(=O)c2ccc(OC)cc2)CC1,–,5.1
CSc1ccc(CN2CCC2(C)C(=O)NCc2ccccc2Br)cc1 (configuration not stated),–,-24.6
CN(C)CCNC(=O)Nc1cccc(Cl)c1Cl,–,-8.51
COC(=O)C[C@H]1C[C@@H]2c3cc(N(C)C)ccc3O[C@@H]2[C@H](CO)O1,–,-0.17
COc1ccc(NC(=O)CCCOc2ccc(C(C)=O)cc2)cc1S(=O)(=O)N1CCCCC1,–,-10.6
CCc1ccccc1OCC(=O)Nc1nnc(C2CC2)s1,–,6.09
COc1ccccc1NC(=O)/C=C/C(N)=O,8.91 µM (active),–
COc1ccccc1N1CCN(C(=O)c2c(-c3c(Cl)cccc3Cl)noc2C)CC1,–,-11.7
COc1ccc(CNC(=O)C(Cc2ccccc2)n2cccc2)cc1 (configuration not stated),–,12.5
CCCOC(=O)c1[nH]c2c(c1C)C(=O)CC(c1cccs1)C2 (configuration not stated),1.3 µM (active),–
COC(=O)N(NC(=O)C(O)(C(C)C)C(C)C)c1ccccc1,–,18.4
CN(C)c1cccc(NC(=O)c2ccc(-c3ccc(F)c(F)c3)c3ccoc23)c1,–,7.38
Cc1ccc(NC(=S)N(CCCN2CCCC2)Cc2cccn2Cc2ccc(Cl)cc2)cc1,23.1 µM (active),–
CCOC(=O)C(C(=O)c1ccccc1)C(c1ccccc1)c1nccc2ccccc12 (configuration not stated),–,-27.9
O=C(N=C1SC2CS(=O)(=O)CC2N1Cc1ccccc1)c1ccccc1 (configuration not stated),–,2.42
CC1(C)OC(=O)C2=C(C[C@@H](C3CCCCC3)O[C@@H]2c2ccc(Cl)cc2)O1,–,12.4
COc1cc(CNc2ncnc3c2ncn3[C@H]2CN(Cc3cccs3)C[C@@H](CO)O2)cc(OC)c1OC,–,-19.8
CCc1ccc(C2C(C#N)=C(N)Oc3n[nH]c(CC(=O)OC)c32)cc1 (configuration not stated),–,10.5
O=C(O)C1=C(C(=O)O)C2CCC1C2,–,-0.299

Compound,Potency,"activity, negative = less viability [%]"
Cc1cc(C)c(-c2c(O)c3ccccc3n(C)c2=O)c(C)c1,–,7.51
CC(C)(C)Nc1nc(-c2ccccn2)nc2ccccc12,–,-14.3
CCc1nc(C)cn1S(=O)(=O)c1cc([N+](=O)[O-])ccc1Cl,4.11 µM (active),–
O=C(c1cc2cc(F)ccc2[nH]1)N1CCN(c2ccc(F)cc2)CC1,–,3.63
COc1ccc(NS(=O)(=O)c2ccc(C(=O)Nc3c(C)n(C)n(-c4ccccc4)c3=O)cc2)cc1,–,-12
CCc1nc2ccc(C(=O)Nc3cccc(OC)c3)cn2c1N(CCC(C)C)CCN(C)C,18.4 µM (active),–
CCCc1nc2ccccc2n1C(C)C(=O)NC(C)(C)C (configuration not stated),–,10.5
C[C@@H]1CN([C@@H](C)CO)S(=O)(=O)c2ccc(C#Cc3cccc(F)c3)cc2O[C@H]1CN(C)S(=O)(=O)c1cn(C)cn1,–,-24.4
CCOC(=O)[C@]12CCCC=C1N(Cc1ccc3c(c1)OCO3)C(=O)[C@H](CC(=O)NCc1cccs1)C2,–,-21
COc1ccc(S(=O)(=O)N2CCC(C(=O)NCc3ccco3)CC2)cc1C,–,1.61
CCC(C(=O)OCC(=O)Nc1ccc(C(=O)Nc2ccc(OC)cc2)cc1)c1ccccc1 (configuration not stated),18.4 µM (active),–
O=c1c([N+](=O)[O-])cccn1Cc1ccc(F)cc1Cl,14.6 µM (active),–
Cc1onc(-c2c(Cl)cccc2Cl)c1C(=O)NNC(=O)c1c(-c2c(Cl)cccc2Cl)noc1C,–,-6.56
Cc1sc2ncnc(SCC(=O)NC3CCS(=O)(=O)C3)c2c1C (configuration not stated),–,-12.9
C=CCC[C@H](CCCCC)OC(=O)/C=C/[C@H](O)[C@@H](O)C[C@@H](O)CC=C,–,-23.8
Cc1ccc(-c2c(N)nc3ncccn23)cc1,–,15.3
O=c1oc2ccccc2cc1-c1csc(Nc2ccc(O)cc2)n1,14.6 µM (active),–
CC1(C)OC(=O)C2=C(C[C@@H](C3CC3)O[C@H]2CCc2cccc(Cl)c2)O1,–,-21.7
COc1cccc(/C=N/Nc2ncc(C(F)(F)F)cc2Cl)c1O,16.4 µM (active),–
CNc1cncc(-c2cccc(C(=O)N3CCOCC3)c2)n1,–,4.76
CC1(C)OC(=O)C2=C(CC(c3ccccc3)OC2CCc2ccccc2)O1 (configuration not stated),–,-19.5
C/C(=N\NC(=O)Cc1ccc(Cl)cc1)c1ccccn1,1.78 µM (active),–

# Reference: PubChem BioAssay AID686970 (National Center for Advancing Translational Sciences (NCATS), 2013)
